High-throughput results as filed in PubChem.
Cruzain Triton: inhibitors of Trypanosoma cruzi cruzain with detergent; purified cruzain, Z-FR-AMC fluorescence, 0.01% Triton; Potency, µM, most hits filed as inhibitors; P25779; actives 0.43% (n = 200,000); AID 1478; note: nearly all actives have a fitted effect of over 40% in size
Target sequence (P25779 123-467 limits assumed): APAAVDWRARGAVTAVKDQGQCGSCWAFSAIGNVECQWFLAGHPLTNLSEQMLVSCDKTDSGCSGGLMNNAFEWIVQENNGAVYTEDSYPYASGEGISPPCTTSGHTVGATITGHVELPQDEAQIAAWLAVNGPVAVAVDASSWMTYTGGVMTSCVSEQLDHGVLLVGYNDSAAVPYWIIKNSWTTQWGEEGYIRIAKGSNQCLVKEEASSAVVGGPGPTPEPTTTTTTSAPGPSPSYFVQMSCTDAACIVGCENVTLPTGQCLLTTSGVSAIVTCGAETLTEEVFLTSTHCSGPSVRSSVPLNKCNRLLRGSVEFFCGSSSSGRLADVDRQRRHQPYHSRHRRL
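Enzyme 1.5 nM, Z-FR-AMC 2 uM, NaOAc 100 mM pH 5.5, DTT 5 mM, Triton X-100 0.01%; 15 min RT compound preincubation; kinetic ex360/em450, 60 s delta.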
Cruzain inh noDet: inhibitors of Trypanosoma cruzi cruzain without detergent; Potency, µM, actives largely listed as inhibitors; purified cruzain, Z-FR-AMC fluorescence, no detergent; actives 2.3% (n = 200,000); P25779; note: nearly all actives have a fitted effect of over 40% in size
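Purified cruzain at 1.5 nM, pre-incubated 15 min with compound at room temperature in 100 mM sodium acetate pH 5.5, 5 mM DTT, 0.00005% Triton X-100. Reaction started with 2 uM Z-FR-AMC; AMC fluorescence increase over 60 s gives rate.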
A number is an active result; . = inactive; ? = inconclusive; ! = not active in a repeat. Rows were chosen to be rich in hits. Some 2.6% of all compounds tested hit in one or more screens of this group. Calls come from the whole dose curve; as a rule, active = well fitted curve in the direction sought with a large enough effect; inconclusive = small, poorly fitted or top-dose-only effect, or another doubt; inactive = no such curve, though single readings can be large; an effect the other way counts as inactive or inconclusive.

SMILES | Cruzain Triton | Cruzain inh noDet
C#CCn1c(C2CC(=O)N(c3ccc(OCC)cc3)C2)nc2ccccc21 (configuration not stated) | . | .
COc1cc(/C=N/NC(N)=S)ccc1OC(=O)c1ccc(C)cc1 | 4.5µM | 2.5µM
O=C(CCC1CCCC1)N1CCc2c([nH]c3ccccc23)C1c1ccc(F)cc1 (configuration not stated) | . | ?
O=C(N/N=C\c1ccc(-c2ccccc2[N+](=O)[O-])o1)C1COc2cc3ccccc3cc2O1 (configuration not stated) | . | 7.9µM
CS(=O)(=O)N1CCN(c2ccccc2NC(=O)c2ccc3ccccc3c2)CC1 | . | 20µM
CCCC(=O)OCCNc1cc(SCc2ccco2)c2nonc2c1[N+](=O)[O-] | 25µM | .
CCOC(=O)Nc1ccc(C)cc1C | . | .
CC(C)=N[C@H](C(=O)O)C(C)(C)S | . | .
Cc1ccc(O)c(/C=N/NC(=O)C2=NNC(c3ccccc3)(c3ccccc3)C2)c1 | . | 12.6µM
COc1cccc(CNC(=O)C(=O)Nc2c3c(nn2-c2ccccc2)CSC3)c1 | . | ?
O=C(c1ccc(Cl)cc1)[C@@H]1[C@@H]2C(=O)N(c3cccc4ccccc34)C(=O)[C@@H]2C2c3ccccc3C=NN21 (some centres not stated) | . | 25µM
COc1cc(OC)c(NC(=O)N2CC=C(c3c[nH]c4ccccc34)CC2)cc1Cl | . | 20µM
O=C1CC(SCc2nc3ccccc3[nH]2)C(=O)N1c1ccc(F)c(Cl)c1 (configuration not stated) | . | 16µM
CN1C(=O)C2(c3ccccc31)N(c1cccc(F)c1)C(=O)CS2(=O)=O (configuration not stated) | . | .
CCC1CCc2nc3sc(C(=O)Nc4cccc(C(F)(F)F)c4)c(N)c3cc2C1 (configuration not stated) | . | .
O=C(NC(=S)NNS(=O)(=O)c1ccccc1)c1ccc([N+](=O)[O-])cc1 | ? | 10µM
O=C(CSc1nc2c([nH]c3ccccc32)c(=O)n1-c1cccc(C(F)(F)F)c1)N1CCCC1 | . | .
COc1cc(/C=C/c2nc(C#N)c(NC(C)c3ccccc3)o2)cc(OC)c1OC (configuration not stated) | . | ?
Cc1cc(C(=O)CN2C(=O)NC3(CCCc4ccccc43)C2=O)c(C)n1Cc1ccco1 (configuration not stated) | . | ?
CN(C)CCOC(=O)[C@@H](c1ccccc1)C1(O)CCCC1 | . | .
N#CC(=NCCO)C1=C(O)c2ccccc2C1=O | . | .
Cc1cccc(-c2nnn3c2nc(NCCc2ccc(S(N)(=O)=O)cc2)c2ccccc23)c1 | . | ?
Cn1c(=O)n(CC(=O)O)c(=O)c2c1nc1n2CCCN1c1ccc(Cl)cc1 | . | .
Cc1ccc(-n2c(SCC(=O)Nc3ccc4c(c3)OCO4)nc3c([nH]c4ccccc43)c2=O)cc1 | . | 13µM
CCc1ccc(-n2nc(CO)c(C(=O)NCc3cccs3)n2)cc1 | . | .
SMILES | Cruzain Triton | Cruzain inh noDet
C=Cc1cccc(C)c1 | . | .
O=C(Nc1nc2c(s1)CCCC2)c1cccc(S(=O)(=O)N2CCCc3ccccc32)c1 | . | 25µM
COC(=O)c1ccccc1NC(=O)[C@H]1O[C@@H]2OC(C)(C)O[C@@H]2[C@H]2OC(C)(C)O[C@H]21 | . | .
O=C(O)CSC1=NCCN1 | . | .
CCc1ccccc1NC(=O)Cc1ccc(-n2c(C)nc3cccnc32)cc1 | . | .
CSc1ccc(CCNC(=O)c2ccc(-c3nc(COc4ccccc4)c(C)o3)cc2)cc1 | . | .
CCOc1ccc(CNC(=O)C2=Cc3cccc(OC)c3OC2)cc1 | . | .
O=C(Nc1ccc(F)cc1)C(c1ccccc1)N1CCN(S(=O)(=O)c2ccc3ccccc3c2)CC1 (configuration not stated) | . | ?
O=C(CSc1nc(-c2ccccc2)nc2c1Cc1ccccc1O2)Nc1ccccc1 | . | 25.1µM
O=C(NC1CCCc2ccccc21)c1ccc2c(c1)sc1nc(-c3ccccc3)cn12 (configuration not stated) | . | ?
CCOC(=O)c1c(C)[nH]c(CCC(=O)Nc2cc(Cl)ccc2OC)c1C | . | .
COC(=O)c1c(NC(=O)Nc2ccc(Cl)cc2)sc(C)c1C | . | 25µM!
CCc1ccc(OCC(=O)N(Cc2cccs2)c2ccc(Cl)cc2)cc1 | . | .
CCCC(=O)Nc1ccc(Cl)c(NC(=S)NC(=O)c2cc3ccccc3o2)c1 | . | 5.01µM
Cc1ccc(NC(=O)/C=C/c2ccc([N+](=O)[O-])s2)cc1 | . | 31.6µM
COc1cccc2c1C(=O)c1c(O)c3c(c(O)c1C2=O)C[C@](O)(C(=O)CO)C[C@H]3O[C@@H]1C[C@H](N)[C@H](O)[C@H](C)O1 | . | .
CC(CNC(=O)CCCn1c(=O)c2cccn2c2ccc(F)cc21)c1ccccc1 (configuration not stated) | . | 16µM
CCOc1ccc(S(=O)(=O)Nc2ccc3c(c2)c(C(C)=O)c(C)n3S(=O)(=O)c2ccc(OCC)cc2)cc1 | . | ?
NC(N)=Nc1nc(CSCC/C(N)=N/S(N)(=O)=O)cs1 | . | 10µM!
CN(C)c1ccc(CNC(=O)c2ccc3nc(CCc4ccccc4)oc3c2)cc1 | . | .
COc1ccc(NC(=O)c2oc3ccccc3c2NC(=O)Cc2coc3ccc(C)cc23)cc1 | . | 25µM
COc1cccc(NC(=O)Cn2c(=O)n(CCCCC(=O)NCCc3ccccc3)c(=O)c3ccccc32)c1 | . | .
CCOC(=O)c1sc(-n2[nH]c(C)cc2=O)nc1C | ? | .
COc1ccccc1-n1c(SCC(=O)NC2CCS(=O)(=O)C2)nc2cc([N+](=O)[O-])ccc21 (configuration not stated) | . | ?
Cc1ccc(C)c(S(=O)(=O)N2CCN(C(C(=O)Nc3ccc(F)cc3)c3ccccc3)CC2)c1 (configuration not stated) | . | 25.1µM
SMILES | Cruzain Triton | Cruzain inh noDet
CCCOc1ccc(C(=O)Nc2cccc(NC(=O)c3ccc(Cl)cc3Cl)c2)cc1 | . | ?
COc1ccc2c(c1)C(=O)[C@H](OC(=O)Nc1ccc(C)c(Br)c1)[C@@H](c1ccc(OC)c(Br)c1)O2 | . | ?
Nc1nc(NCc2ccccc2)nc(Nc2cccc(F)c2)c1[N+](=O)[O-] | . | 32µM
CCOC(=O)c1c(NC(=O)CSc2nc3cc(Cl)ccc3s2)sc(C(C)=O)c1C | . | 15.8µM
Cc1cccc(-n2c(/C=C/c3ccccc3O)nc3ccccc3c2=O)c1 | . | ?
Cc1ccc(C(=O)Nn2c(O)c(C=C3N=c4ccccc4=N3)sc2=S)cc1 | . | .
CC1(C)Cc2c(C#N)c(N3CCN(C(=O)c4ccccc4Cl)CC3)nc(-c3ccco3)c2CS1 | 11µM | ?
COc1ccc(/C=N/OCc2nc3c4c(ncn3n2)Oc2ccc3ccccc3c2C4c2ccccc2)cc1 (configuration not stated) | . | 1.58µM
Cc1cc(C)n(-c2ccc(C(=O)OCn3nnc4ccccc4c3=O)cc2)n1 | . | .
Cc1cccc(NC(=O)CSc2nc3c([nH]c4ccccc43)c(=O)n2-c2ccc(F)cc2)c1C | . | .
O=C(N/N=C/c1c[nH]c2ccccc12)c1cc(-c2ccc(-c3ccccc3)cc2)n[nH]1 | . | 7.94µM
CCOc1ccc(/C=C/c2nc(C#N)c(N3CCCCCC3)o2)cc1 | . | .
COc1ccc(NC(=O)c2sc3nc4c(cc3c2N)CN(Cc2ccccc2)CC4)c(OC)c1 | . | .
COc1ccc(NS(=O)(=O)c2cc(NC(=O)/C=C/c3cc(OC)ccc3OC)ccc2N2CCCCC2)cc1 | . | 6.3µM
COc1ccc(CNC(=O)CSc2ncc(S(=O)(=O)c3ccc(C)c(Cl)c3)c(=O)[nH]2)cc1 | . | ?
CSc1nc(C)cc(Nc2ccc(O)c(CN3CCCCC3)c2)n1 | . | .
O=C(Nn1c(O)c(C=C2N=c3ccccc3=N2)sc1=S)c1ccccc1 | . | .
COc1cc(NC(=O)C2CCN(S(=O)(=O)c3c(C)noc3/C=C/c3cccs3)CC2)cc(OC)c1 | . | 16µM
CC[C@@H](CO)NC(=O)[C@H]1C=C2c3cccc4c3c(cn4C)C[C@H]2N(C)C1 | . | ?
CCc1ccc(NC(=O)CSc2nc3c([nH]c4ccccc43)c(=O)n2-c2ccc(C)cc2)cc1 | . | ?
NC(=S)N/N=C/c1coc2c(ccc3ccccc32)c1=O | ? | 0.63µM
CN(/N=C\c1ccccc1O)c1ccc2ccccc2n1 | . | .
